The source of these data is PubChem BioAssay (NCATS).

The target of experiment [1] is Pyruvate kinase (Leishmania mexicana) (UniProt Q27686). Put plainly: qHTS Validation Assay for Activators of Leishmania Mexicana Pyruvate Kinase (AID 959). To be noted: purified L. mexicana pyruvate kinase, enzyme activity; series mostly up to 57.5 µM. The gist of the method: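 Eight-point qHTS titrations in triplicate, data normalized to DMSO neutral control. Reaction: 0.2 nM LmPYK E451W mutant, 0.5 mM PEP, 0.1 mM ADP, 7 mM MgCl2, pH 7.2, one hour at room temperature; luminescent ATP detection.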

A short description of experiment [2]: Cell Viability - LYMP1-002 - Assay at 16 hr (AID 948). Note: potency is the fitted concentration of half-maximal effect. To be noted: LYMP1-002 lymphoblastoid cell viability; series mostly up to 92.2 µM. The procedure, abridged:
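LYMP1-002 human lymphoblastoid cells, 2500/well, were treated with compounds for 16 hr at 37 C in complete medium. Viability was read as intracellular ATP by CellTiter-Glo luminescence, and AC50 was derived from a Hill fit to concentration-response data.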

Experiment [3] in a line: MultiTox-Fluor Cytotoxicity Assay - LYMP1-002 - Live Cells (AID 955).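 Note: cells exposed to compound for 16 hours.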 Note: potency is the fitted concentration of half-maximal effect. The settings on record: LYMP1-002 lymphoblastoid live-cell protease fluorescence viability; series mostly up to 46.1 µM. The gist of the method: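 After 16 h compound exposure at 37 C, live LYMP1-002 lymphoblastoid cells (2500/well) were quantified by cleavage of cell-permeant GF-AFC substrate, read at 405/510 nm after 60 min. Concentration-response fitted with Hill equation for AC50.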

Experiment [4] is described as follows: MultiTox-Fluor Cytotoxicity Assay - LYMP1-003 - Dead Cells (AID 961). Note: nearly all actives have a fitted effect of over 70% in size. Note: potency is the fitted concentration of half-maximal effect. The settings on record: LYMP1-003 lymphoblastoid cells, dead-cell protease fluorescence; series mostly up to 92.2 µM. The procedure, abridged:
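Human lymphoblastoid LYMP1-003 cells (2500/well) were treated with compounds for 16 hr at 37 C in complete medium. Dead-cell protease release was read by bis-AAF-R110 fluorescence (Ex/Em 485/520). AC50 came from Hill fits, normalized to DMSO and 15 uM tetraoctylammonium bromide.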

The nature of experiment [5]: MultiTox-Fluor Cytotoxicity Assay - LYMP1-003 - Live Cells (AID 962).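 Note: cells exposed to compound for 16 hours at 37 °C.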 Note: potency is the fitted concentration of half-maximal effect. To be noted: LYMP1-003 lymphoblastoid cells, MultiTox-Fluor live-cell protease fluorescence; series mostly up to 92.2 µM. The gist of the method: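 Live-cell protease activity (GF-AFC substrate, 405/510 nm, 60 min at room temperature) after 16 h, 37 C compound exposure of human lymphoblastoid LYMP1-003 cells; concentration-response fitted to the Hill equation for AC50.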

Experiment [6] can be described thus: Cell Viability - LYMP2-003 (AID 965).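 Note: cells exposed to compounds for 24 h before reading; nearly all actives have a fitted effect of over 50% in size.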 Note: potency is the fitted concentration of half-maximal effect. The settings on record: LYMP2-003 lymphoblastoid cell viability; series mostly up to 92.2 µM. The procedure, abridged:
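Human lymphoblastoid LYMP2-003 cells, 2500/well, exposed to compounds for 24 h at 37 C in complete medium. Viability read as intracellular ATP by CellTiter-Glo luminescence; AC50 from Hill-equation fits of qHTS concentration-response data.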

Experiment [7] in a line: Cell Viability - LYMP2-004 (AID 966). Note: nearly all actives have a fitted effect of over 65% in size. Note: potency is the fitted concentration of half-maximal effect. The settings on record: LYMP2-004 lymphoblastoid cell viability, qHTS; series mostly up to 92.2 µM. The procedure, abridged: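 AC50 values come from Hill modelling of concentration-dependent loss of intracellular ATP, measured by CellTiter-Glo luminescence. Human LYMP2-004 lymphoblastoid cells (2500/well) were exposed to compound for 24 h at 37 C.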

A short description of experiment [8]: Cell Viability - LYMP2-005 (AID 967). Note: potency is the fitted concentration of half-maximal effect. The settings on record: LYMP2-005 lymphoblastoid cell viability; series mostly up to 92.2 µM. The procedure, abridged:
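Human lymphoblastoid LYMP2-005 cells, 2,500 per well in complete medium, rested 5 h at 37C then compound-treated 24 h at 37C. Intracellular ATP read by CellTiter-Glo luminescence after 30 min at room temperature; AC50 from Hill-equation fits of concentration-response data.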

A short description of experiment [9]: Cell Viability - LYMP1-003 - Assay at 24 hr (AID 963). Note: potency is the fitted concentration of half-maximal effect. The settings on record: LYMP1-003 lymphoblastoid cell viability; series mostly up to 92.2 µM. The gist of the method:
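Concentration-response qHTS: ATP loss measured by CellTiter-Glo luminescence after 24 h compound exposure at 37 C. Cells were LYMP1-003 human lymphoblastoid, 2500 per well. AC50 derived via standard Hill equation modeling.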

In experiment [10] the target is Pyruvate kinase PKM (Homo sapiens) (UniProt P14618). Put plainly: qHTS Assay for Inhibitors of Human Muscle Pyruvate Kinase (AID 958). To be noted: purified human PKM enzyme activity. The gist of the method: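 Purified human PKM2 (0.1 nM) with 0.5 mM PEP (Km) and 0.1 mM ADP in 50 mM imidazole pH 7.2, KCl, MgCl2, 1 h at room temperature; ATP formed read by coupled luciferase luminescence. Normalized to no-enzyme/110 uM thiadiazolimine inhibition; 0.3 nM enzyme column for activation.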
In general terms: Quantitative high-throughput screening tests each substance at several concentrations.

Molecules are shown by their SMILES. Results filed as inconclusive are left out. The source made the active and inactive calls. Calls come from the whole dose curve; as a rule, active = well fitted curve in the direction sought with a large enough effect; inconclusive = small, poorly fitted or top-dose-only effect, or another doubt; inactive = no such curve, though single readings can be large; an effect the other way counts as inactive or inconclusive. Peptide text beside a SMILES is read from it.

Pyruvate kinase (Leishmania mexicana), sequence (Q27686 2-499 E452W): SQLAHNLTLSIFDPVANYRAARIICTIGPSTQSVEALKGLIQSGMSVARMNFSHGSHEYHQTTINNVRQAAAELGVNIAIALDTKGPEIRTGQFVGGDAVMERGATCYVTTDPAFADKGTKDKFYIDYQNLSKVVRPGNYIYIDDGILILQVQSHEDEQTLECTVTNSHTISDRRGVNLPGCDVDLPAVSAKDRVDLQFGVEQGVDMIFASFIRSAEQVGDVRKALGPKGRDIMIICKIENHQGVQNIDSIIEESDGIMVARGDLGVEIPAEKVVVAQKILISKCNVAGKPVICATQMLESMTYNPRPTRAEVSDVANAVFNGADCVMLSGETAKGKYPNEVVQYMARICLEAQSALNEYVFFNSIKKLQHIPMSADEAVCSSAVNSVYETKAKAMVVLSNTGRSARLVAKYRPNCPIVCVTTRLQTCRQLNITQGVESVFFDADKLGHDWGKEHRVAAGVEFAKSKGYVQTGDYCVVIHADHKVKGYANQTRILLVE
Pyruvate kinase PKM (Homo sapiens), sequence (P14618 whole entry, looked up): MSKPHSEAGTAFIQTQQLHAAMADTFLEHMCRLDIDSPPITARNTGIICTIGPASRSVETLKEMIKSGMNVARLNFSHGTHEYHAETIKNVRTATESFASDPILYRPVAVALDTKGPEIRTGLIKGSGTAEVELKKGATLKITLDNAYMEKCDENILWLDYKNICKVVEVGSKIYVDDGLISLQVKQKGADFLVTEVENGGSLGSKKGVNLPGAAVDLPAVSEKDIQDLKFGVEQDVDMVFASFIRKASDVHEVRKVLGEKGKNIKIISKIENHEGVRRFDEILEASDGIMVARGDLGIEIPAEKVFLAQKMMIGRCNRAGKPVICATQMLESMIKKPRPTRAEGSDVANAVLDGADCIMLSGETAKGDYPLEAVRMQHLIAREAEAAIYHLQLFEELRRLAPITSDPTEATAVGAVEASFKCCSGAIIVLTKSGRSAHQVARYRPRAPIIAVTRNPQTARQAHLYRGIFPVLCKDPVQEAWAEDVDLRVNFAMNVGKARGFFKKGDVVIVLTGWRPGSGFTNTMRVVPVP

For the molecule `O=c1ccc2ccc(O)c(O)c2o1`, the Potency in [1] is 15.8 µM (active).
On to `CCc1nc(N)nc(N)c1-c1ccc(Cl)cc1`, for which the Potency result in experiment [2], in experiment [3], in experiment [4], in experiment [5], in [6] and in experiment [7] was “inactive” throughout. The Potency result in [8] is “inactive”.
Take `Nc1ccc(S(N)(=O)=O)cc1`: the Potency result in [2], in [3], in experiment [4], in experiment [5], in [9] and in [6] was “inactive” each time. The Potency result in [7] and in experiment [8] was “inactive” throughout.
In the case of `O=c1c(O)c(-c2ccc(O)cc2O)oc2cc(O)cc(O)c12`, in experiment [1], the Potency was 20 µM (active).
On to `CCCCC(CC)COC(=O)C(C#N)=C(c1ccccc1)c1ccccc1` (configuration not stated), for which the Potency entry in [2], in experiment [3], in [4], in experiment [5], in [9] and in experiment [6] was “inactive” in each case. Moreover, the Potency result in experiment [7] and in [8] was “inactive” throughout.
In the case of `Cc1cc(O)c2c(c1)C(=O)c1cc(O)cc(O)c1C2=O`, the Potency result in experiment [2], in [3], in experiment [4], in [5], in experiment [9] and in experiment [6] was “inactive” in each case. The Potency entry in experiment [7] and in experiment [8] was “inactive” throughout.
For `CN(C)c1ccc2nc3ccc(=[N+](C)C)cc-3sc2c1`, the Potency in experiment [2] is 12.6 µM (active); in [3], 12.6 µM (active); in experiment [4], 39.8 µM (active); in [5], 7.94 µM (active); in experiment [9] it was 7.94 µM (active); in [6], 3.98 µM (active). For the same molecule, the Potency in [7] and in experiment [8] was 5.01 µM (active) each time.
For `NNc1nncc2ccccc12`, the Potency in experiment [10] is 7.94 µM (active). Besides, the Potency entry in experiment [1] is “inactive”.
In the case of `Cc1cccc(C#Cc2ccccc2)n1`, the Potency in experiment [10] is 25.1 µM (active). The Potency entry in experiment [1] was “inactive”.
Consider `CCCc1cc(=O)[nH]c(=S)[nH]1`, for which the Potency result in experiment [2], in experiment [3], in [4], in experiment [5], in [9] and in experiment [6] was “inactive” in each case. The Potency result in experiment [7] and in experiment [8] was “inactive” throughout.
For the molecule `O=Nc1c(-c2c(O)[nH]c3cc(Br)ccc23)[nH]c2ccccc12`, in experiment [10], the Potency is 15.8 µM (active). Further, in [1], the Potency result was “inactive”.
With `CS(=O)(=O)OCCCCOS(C)(=O)=O`, the Potency result in experiment [2], in experiment [3], in [4], in [5], in experiment [9] and in experiment [6] was “inactive” throughout. Moreover, the Potency result in experiment [7] and in experiment [8] was “inactive” each time.
As to `CC(=O)Nc1ccc(O)cc1`, the Potency result in experiment [2], in experiment [3], in [4], in experiment [5], in experiment [9] and in experiment [6] was “inactive” throughout. Besides, the Potency entry in experiment [7] and in experiment [8] was “inactive” in each case.
For the molecule `c1ccc2[nH]c(-c3cscn3)nc2c1`, the Potency result in experiment [2], in experiment [3], in experiment [4], in [5], in [9] and in experiment [6] was “inactive” throughout. Besides, the Potency result in experiment [7] and in experiment [8] was “inactive” each time.
With `COC(=O)[C@H](Cc1ccccc1)NC(=O)[C@@H](N)CC(=O)O` (H-Asp-Phe-OMe), the Potency result in experiment [2], in experiment [3], in [4], in experiment [5], in experiment [9] and in experiment [6] was “inactive” each time. Further, the Potency result in experiment [7] and in [8] was “inactive” throughout.
In the case of `NS(=O)(=O)c1cc(C(=O)O)c(NCc2ccco2)cc1Cl`, the Potency entry in experiment [2], in [3], in experiment [4], in experiment [5], in [9] and in [6] was “inactive” each time. The Potency entry in experiment [7] and in experiment [8] was “inactive” each time.
As to `COc1c2occc2cc2ccc(=O)oc12`, the Potency result in [2], in experiment [3], in [4], in experiment [5], in [9] and in experiment [6] was “inactive” throughout. Besides, the Potency entry in experiment [7] and in experiment [8] was “inactive” each time.
Take `Cc1ccc(C)c(OCCCC(C)(C)C(=O)O)c1`: the Potency entry in [2], in experiment [3], in [4], in experiment [5], in experiment [9] and in experiment [6] was “inactive” each time. Also, the Potency result in experiment [7] and in experiment [8] was “inactive” in each case.
`O=c1c(O)c(-c2cc(O)c(O)c(O)c2)oc2cc(O)cc(O)c12`: the Potency in [1] is 2 µM (active).
